Assay in all cases: DAPPL (digital affinity profiling via proximity ligation, sequencing); 10 mM Tris-HCl pH 7.5, 50 mM NaCl, 1 mM DTT, 4% glycerol, room temperature, 30 min; GST-TFs on glutathione beads, 16-mer random dsDNA library, 0.1% formaldehyde crosslink after washing; high values mean tight binding
For experiment [1], the target named is T1, FEV (Homo sapiens, UniProt Q99581 1-238).
T1 sequence: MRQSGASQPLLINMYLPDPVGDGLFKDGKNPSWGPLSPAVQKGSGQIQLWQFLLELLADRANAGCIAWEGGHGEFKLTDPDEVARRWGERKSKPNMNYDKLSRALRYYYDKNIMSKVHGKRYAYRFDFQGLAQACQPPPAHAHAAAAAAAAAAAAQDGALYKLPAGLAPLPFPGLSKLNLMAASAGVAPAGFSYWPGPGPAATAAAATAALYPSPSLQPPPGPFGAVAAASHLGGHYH
Conditions: protein: recombinant; tags: N-terminal GST; dsDNA, one strand shown. In outline:
(§1)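 In yeast, human transcription factors were expressed with a GST fusion, then pulled down on glutathione beads and given DNA barcodes. Pooled with a tag-only sample, they were exposed to 200 nmole of a 16-mer random double-stranded DNA library (Tris/NaCl/DTT/glycerol buffer, room temperature, 30 min), washed, crosslinked with 0.1% formaldehyde, proximity-ligated using BsaI/T4 ligase for 1 h at 37 °C, PCR-amplified and read on an Illumina NextSeq500. Each hexamer's frequency of reads for a factor, divided by the matching frequency for the tag-only sample, gives the binding signal.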

Experiment [2] concerns the target ETV5 (Homo sapiens, UniProt P41161 1-510). Conditions: protein: recombinant; tags: N-terminal GST; dsDNA, one strand shown. In outline: as §1
In experiment [3] the target is HSF1 (Homo sapiens, UniProt Q00613 1-529). The note with it: protein: recombinant; tags: N-terminal GST; chain copies: 3; dsDNA, one strand shown. In outline: as §1
Experiment [4] concerns the target T2, SPIC (Homo sapiens, UniProt Q8N5J4 1-248).
T2 sequence: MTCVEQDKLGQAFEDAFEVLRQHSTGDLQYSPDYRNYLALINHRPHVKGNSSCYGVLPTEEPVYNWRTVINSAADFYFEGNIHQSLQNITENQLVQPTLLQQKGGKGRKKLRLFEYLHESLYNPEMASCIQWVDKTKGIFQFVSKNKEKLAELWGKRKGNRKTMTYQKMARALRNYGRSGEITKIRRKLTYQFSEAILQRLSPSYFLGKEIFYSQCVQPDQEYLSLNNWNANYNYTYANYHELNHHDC
Conditions: protein: recombinant; tags: N-terminal GST; dsDNA, one strand shown. The method, boiled down: as §1

The target of experiment [5] is ELF4 (Homo sapiens, UniProt Q99607 1-663). Conditions: protein: recombinant; tags: N-terminal GST; dsDNA, one strand shown. In outline: as §1
Experiment [6] has as its target T3, ELK4 (Homo sapiens, UniProt P28324-2 1-405).
T3 sequence: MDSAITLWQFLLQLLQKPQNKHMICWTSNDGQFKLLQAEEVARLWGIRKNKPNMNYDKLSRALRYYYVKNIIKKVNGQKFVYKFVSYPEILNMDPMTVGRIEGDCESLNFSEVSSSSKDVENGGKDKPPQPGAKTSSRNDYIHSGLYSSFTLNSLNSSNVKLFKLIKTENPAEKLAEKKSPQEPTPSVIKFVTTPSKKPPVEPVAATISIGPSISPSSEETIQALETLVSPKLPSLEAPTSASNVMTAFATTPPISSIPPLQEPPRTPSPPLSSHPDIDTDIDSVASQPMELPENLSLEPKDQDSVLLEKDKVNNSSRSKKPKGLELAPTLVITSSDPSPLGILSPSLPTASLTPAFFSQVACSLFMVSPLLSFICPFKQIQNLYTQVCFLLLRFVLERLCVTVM
Conditions: protein: recombinant; tags: N-terminal GST; dsDNA, one strand shown. In outline:
as §1

Experiment [7] deals with T4, ETV2 (Homo sapiens, UniProt O00321 1-342).
T4 sequence: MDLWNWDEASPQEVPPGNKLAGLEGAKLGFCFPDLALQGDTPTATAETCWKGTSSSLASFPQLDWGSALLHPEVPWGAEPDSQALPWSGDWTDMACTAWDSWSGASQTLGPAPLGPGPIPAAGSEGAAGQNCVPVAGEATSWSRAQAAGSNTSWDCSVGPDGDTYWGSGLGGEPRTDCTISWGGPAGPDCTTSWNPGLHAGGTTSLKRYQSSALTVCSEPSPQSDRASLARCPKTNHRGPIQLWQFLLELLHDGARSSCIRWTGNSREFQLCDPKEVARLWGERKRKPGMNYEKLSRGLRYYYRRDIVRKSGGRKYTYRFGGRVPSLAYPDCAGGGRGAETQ
Conditions: protein: recombinant; tags: N-terminal GST; dsDNA, one strand shown. In outline: as §1

Experiment [8] addresses T5, ELF3 (Homo sapiens, UniProt P78545 1-371).
T5 sequence: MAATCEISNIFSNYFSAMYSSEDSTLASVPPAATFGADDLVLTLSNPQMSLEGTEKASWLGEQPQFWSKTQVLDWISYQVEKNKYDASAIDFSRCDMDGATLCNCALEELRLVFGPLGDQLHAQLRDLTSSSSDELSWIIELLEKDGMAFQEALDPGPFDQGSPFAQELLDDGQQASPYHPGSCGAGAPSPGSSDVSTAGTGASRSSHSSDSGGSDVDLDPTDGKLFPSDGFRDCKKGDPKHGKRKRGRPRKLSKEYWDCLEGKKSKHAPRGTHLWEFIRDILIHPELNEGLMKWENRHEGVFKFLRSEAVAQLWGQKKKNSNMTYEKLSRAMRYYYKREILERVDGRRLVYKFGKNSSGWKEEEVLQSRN
Conditions: protein: recombinant; tags: N-terminal GST; dsDNA, one strand shown. In outline: as §1

The target of experiment [9] is CRX (Homo sapiens, UniProt O43186 1-299). Conditions: protein: recombinant; tags: N-terminal GST; dsDNA, one strand shown. The method, boiled down:
as §1

Experiment [10] deals with ETV1 (Homo sapiens, UniProt P50549 1-477). The note with it: protein: recombinant; tags: N-terminal GST; dsDNA, one strand shown. In outline:
as §1

Experiment [11] addresses T6, ERF (Homo sapiens, UniProt P50548 1-548).
T6 sequence: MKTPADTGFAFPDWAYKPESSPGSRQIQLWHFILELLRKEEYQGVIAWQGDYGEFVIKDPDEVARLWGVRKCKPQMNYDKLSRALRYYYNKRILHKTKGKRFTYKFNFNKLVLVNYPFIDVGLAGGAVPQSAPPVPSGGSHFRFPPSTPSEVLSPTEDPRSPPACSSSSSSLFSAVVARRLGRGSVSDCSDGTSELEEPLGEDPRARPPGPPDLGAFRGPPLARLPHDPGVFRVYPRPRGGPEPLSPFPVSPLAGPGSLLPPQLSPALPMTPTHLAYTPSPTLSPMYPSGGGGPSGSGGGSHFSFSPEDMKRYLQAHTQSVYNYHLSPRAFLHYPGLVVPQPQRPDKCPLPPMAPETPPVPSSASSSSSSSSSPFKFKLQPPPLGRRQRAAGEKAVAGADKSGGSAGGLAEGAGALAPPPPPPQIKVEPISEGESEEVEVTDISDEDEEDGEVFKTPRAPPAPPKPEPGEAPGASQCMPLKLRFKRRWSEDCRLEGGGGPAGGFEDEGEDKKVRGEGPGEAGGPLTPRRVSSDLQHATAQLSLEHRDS
The note with it: protein: recombinant; tags: N-terminal GST; dsDNA, one strand shown. The method, boiled down:
as §1

The target in experiment [12] is T7, ETV3L (Homo sapiens, UniProt Q6ZN32 1-361).
T7 sequence: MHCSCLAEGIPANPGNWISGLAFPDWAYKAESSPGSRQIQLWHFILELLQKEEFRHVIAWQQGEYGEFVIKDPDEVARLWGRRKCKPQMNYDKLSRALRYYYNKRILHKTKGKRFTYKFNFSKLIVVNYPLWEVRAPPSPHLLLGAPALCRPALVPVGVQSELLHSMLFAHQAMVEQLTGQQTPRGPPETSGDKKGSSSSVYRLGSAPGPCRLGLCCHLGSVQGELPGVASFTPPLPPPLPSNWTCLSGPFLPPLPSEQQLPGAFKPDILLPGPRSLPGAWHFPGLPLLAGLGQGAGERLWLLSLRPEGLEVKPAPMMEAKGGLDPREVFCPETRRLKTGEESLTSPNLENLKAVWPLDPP
The note with it: protein: recombinant; tags: N-terminal GST; dsDNA, one strand shown. In outline:
as §1

Experiment [13] deals with T8, ETS2 (Homo sapiens, UniProt P15036 1-469).
T8 sequence: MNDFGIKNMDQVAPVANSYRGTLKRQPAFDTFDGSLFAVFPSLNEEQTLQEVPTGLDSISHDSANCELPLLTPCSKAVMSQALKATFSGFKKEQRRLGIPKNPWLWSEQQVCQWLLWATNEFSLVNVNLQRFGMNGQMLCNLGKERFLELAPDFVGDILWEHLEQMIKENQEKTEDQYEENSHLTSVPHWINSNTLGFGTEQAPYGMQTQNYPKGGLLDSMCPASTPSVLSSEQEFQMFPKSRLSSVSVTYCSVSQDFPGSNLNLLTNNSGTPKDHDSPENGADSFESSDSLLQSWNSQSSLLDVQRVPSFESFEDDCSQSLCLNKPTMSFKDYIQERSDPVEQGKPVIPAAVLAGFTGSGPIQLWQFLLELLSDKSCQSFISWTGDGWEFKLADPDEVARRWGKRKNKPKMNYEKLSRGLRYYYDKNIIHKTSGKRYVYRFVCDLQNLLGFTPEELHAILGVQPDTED
Conditions: protein: recombinant; tags: N-terminal GST; dsDNA, one strand shown. In outline: as §1

For experiment [14], the target named is T9, SPDEF (Homo sapiens, UniProt O95238 1-335).
T9 sequence: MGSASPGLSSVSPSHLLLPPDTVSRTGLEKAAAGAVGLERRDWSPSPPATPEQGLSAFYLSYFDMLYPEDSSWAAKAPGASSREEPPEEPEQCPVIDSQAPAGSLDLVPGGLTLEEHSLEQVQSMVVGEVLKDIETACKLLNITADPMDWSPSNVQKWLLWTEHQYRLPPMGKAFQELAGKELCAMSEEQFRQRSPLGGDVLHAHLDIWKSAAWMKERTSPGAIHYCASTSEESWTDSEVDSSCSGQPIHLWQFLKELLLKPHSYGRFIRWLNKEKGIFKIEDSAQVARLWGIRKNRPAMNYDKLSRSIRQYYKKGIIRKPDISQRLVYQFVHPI
The note with it: protein: recombinant; tags: N-terminal GST; dsDNA, one strand shown. In outline:
as §1

For experiment [15], the target named is T10, ETV7 (Homo sapiens, UniProt Q9Y603 1-341).
T10 sequence: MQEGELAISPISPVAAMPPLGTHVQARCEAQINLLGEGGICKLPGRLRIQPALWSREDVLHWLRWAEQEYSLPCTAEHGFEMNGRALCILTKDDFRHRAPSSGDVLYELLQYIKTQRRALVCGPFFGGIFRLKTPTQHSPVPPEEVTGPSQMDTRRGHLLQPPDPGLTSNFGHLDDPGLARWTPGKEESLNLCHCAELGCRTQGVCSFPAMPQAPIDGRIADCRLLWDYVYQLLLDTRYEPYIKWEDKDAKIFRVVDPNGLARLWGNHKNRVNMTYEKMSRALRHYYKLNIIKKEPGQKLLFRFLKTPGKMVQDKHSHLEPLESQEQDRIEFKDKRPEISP
Conditions: protein: recombinant; tags: N-terminal GST; dsDNA, one strand shown. In outline:
as §1

Experiment [16] deals with T11, ELF5 (Homo sapiens, UniProt Q9UKW6-2 1-255).
T11 sequence: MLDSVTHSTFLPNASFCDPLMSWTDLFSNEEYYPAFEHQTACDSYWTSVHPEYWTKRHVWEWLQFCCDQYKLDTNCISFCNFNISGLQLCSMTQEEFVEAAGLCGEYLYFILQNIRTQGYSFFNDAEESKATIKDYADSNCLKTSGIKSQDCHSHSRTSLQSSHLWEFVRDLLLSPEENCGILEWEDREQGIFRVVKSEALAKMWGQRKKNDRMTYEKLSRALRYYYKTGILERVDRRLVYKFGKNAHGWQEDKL
The note with it: protein: recombinant; tags: N-terminal GST; dsDNA, one strand shown. The method, boiled down: as §1

Experiment [17] concerns the target T12, ETV3 (Homo sapiens, UniProt P41162-2 1-143).
T12 sequence: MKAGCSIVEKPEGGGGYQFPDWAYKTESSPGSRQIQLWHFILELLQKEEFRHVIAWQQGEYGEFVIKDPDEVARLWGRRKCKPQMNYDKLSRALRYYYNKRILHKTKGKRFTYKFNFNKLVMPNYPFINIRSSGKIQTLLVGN
The note with it: protein: recombinant; tags: N-terminal GST; dsDNA, one strand shown. In outline: as §1

Experiment [18] addresses ETV6 (Homo sapiens, UniProt P41212 1-452). The note with it: protein: recombinant; tags: N-terminal GST; dsDNA, one strand shown. In outline:
as §1

Chain of ETV6 (P41212 whole entry): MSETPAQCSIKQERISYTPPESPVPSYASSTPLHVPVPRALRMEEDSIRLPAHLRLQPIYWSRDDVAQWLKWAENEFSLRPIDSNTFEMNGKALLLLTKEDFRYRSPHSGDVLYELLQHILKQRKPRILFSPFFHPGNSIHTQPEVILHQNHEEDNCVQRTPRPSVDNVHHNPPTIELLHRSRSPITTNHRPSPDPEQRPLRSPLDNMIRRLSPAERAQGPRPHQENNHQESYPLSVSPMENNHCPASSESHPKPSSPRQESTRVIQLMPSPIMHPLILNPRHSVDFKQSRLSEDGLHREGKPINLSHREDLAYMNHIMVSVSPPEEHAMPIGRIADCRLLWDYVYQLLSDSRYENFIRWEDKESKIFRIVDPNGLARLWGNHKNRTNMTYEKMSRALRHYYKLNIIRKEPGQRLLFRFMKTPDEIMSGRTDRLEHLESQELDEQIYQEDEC
Chain of ELF4 (Q99607 whole entry): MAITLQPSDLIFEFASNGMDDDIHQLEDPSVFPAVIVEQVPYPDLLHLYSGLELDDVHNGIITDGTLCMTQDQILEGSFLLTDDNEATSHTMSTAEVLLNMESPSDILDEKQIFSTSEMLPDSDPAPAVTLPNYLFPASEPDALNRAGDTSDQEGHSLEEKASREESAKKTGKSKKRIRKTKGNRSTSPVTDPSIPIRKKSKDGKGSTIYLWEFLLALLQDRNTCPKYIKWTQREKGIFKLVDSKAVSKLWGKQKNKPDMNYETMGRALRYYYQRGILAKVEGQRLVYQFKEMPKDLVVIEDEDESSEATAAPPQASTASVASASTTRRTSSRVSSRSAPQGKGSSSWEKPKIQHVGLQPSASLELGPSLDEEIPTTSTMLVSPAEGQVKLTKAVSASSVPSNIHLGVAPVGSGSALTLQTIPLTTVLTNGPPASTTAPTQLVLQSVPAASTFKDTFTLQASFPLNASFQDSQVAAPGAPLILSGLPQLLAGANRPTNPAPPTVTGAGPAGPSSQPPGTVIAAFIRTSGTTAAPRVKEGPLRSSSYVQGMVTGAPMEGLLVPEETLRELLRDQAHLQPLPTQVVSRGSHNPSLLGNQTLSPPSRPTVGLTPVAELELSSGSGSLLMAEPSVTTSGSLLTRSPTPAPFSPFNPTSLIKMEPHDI
Chain of ETV5 (P41161 whole entry): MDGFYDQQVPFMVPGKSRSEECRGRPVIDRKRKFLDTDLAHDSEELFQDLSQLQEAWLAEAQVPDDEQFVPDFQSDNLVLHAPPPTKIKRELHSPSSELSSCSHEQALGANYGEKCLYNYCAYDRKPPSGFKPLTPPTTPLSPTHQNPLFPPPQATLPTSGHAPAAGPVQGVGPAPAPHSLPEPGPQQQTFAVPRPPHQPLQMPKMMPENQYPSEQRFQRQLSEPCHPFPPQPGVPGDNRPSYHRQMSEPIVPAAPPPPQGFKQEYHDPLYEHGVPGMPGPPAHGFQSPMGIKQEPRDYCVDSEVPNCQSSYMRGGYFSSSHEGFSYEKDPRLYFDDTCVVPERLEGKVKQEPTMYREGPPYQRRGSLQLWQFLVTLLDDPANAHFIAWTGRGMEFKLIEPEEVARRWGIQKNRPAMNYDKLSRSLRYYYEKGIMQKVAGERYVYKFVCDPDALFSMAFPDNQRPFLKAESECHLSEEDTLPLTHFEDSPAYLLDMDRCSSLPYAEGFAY
Chain of HSF1 (Q00613 whole entry): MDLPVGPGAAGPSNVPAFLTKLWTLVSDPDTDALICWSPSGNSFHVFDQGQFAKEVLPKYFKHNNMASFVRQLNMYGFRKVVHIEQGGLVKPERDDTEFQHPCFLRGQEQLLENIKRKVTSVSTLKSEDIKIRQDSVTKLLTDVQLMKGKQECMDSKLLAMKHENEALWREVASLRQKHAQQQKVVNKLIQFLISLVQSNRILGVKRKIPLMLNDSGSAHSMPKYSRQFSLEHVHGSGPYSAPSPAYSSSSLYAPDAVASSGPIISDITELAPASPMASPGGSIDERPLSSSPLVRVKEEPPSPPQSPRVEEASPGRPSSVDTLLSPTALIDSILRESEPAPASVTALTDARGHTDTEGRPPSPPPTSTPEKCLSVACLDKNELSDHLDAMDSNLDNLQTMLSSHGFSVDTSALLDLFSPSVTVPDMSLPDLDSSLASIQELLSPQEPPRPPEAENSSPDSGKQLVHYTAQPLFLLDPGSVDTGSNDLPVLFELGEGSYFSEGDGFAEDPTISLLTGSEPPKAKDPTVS
Chain of CRX (O43186 whole entry): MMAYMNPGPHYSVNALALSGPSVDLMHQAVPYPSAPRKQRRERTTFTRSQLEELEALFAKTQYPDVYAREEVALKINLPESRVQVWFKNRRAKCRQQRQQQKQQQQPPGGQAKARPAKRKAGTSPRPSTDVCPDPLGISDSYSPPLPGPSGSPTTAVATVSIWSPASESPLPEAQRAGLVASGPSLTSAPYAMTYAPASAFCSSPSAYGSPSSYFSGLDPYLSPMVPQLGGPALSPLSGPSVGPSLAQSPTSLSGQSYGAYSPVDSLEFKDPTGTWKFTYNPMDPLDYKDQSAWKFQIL
Chain of ETV1 (P50549 whole entry): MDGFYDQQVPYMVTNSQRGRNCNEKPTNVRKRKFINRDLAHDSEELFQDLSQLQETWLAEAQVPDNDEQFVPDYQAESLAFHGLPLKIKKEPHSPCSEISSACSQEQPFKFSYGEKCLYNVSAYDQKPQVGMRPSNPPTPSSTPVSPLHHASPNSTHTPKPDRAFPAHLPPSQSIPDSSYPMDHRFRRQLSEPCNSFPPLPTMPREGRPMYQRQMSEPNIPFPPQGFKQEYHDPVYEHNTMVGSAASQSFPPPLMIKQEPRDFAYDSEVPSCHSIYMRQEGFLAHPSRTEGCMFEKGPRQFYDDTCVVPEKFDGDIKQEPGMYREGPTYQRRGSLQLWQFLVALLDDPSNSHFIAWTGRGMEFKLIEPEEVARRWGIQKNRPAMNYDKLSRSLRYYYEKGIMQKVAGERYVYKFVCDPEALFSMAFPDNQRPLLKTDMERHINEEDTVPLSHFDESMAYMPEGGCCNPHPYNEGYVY

Turning to AAGTTC, the binding signal in experiment [1] was 1.29 fold enrichment (6-mer frequency, TF over GST control); in experiment [2] it was 1.47 fold enrichment (6-mer frequency, TF over GST control); in experiment [3], 1.94 fold enrichment (6-mer frequency, TF over GST control); in [4], 1.54 fold enrichment (6-mer frequency, TF over GST control); in [5], 1.35 fold enrichment (6-mer frequency, TF over GST control); in experiment [6], 1.41 fold enrichment (6-mer frequency, TF over GST control). The binding signal in [7] is 1.22 fold enrichment (6-mer frequency, TF over GST control); in experiment [8] it was 1.47 fold enrichment (6-mer frequency, TF over GST control); in experiment [9], 1.22 fold enrichment (6-mer frequency, TF over GST control); in experiment [10], 1.34 fold enrichment (6-mer frequency, TF over GST control); in [11], 1.31 fold enrichment (6-mer frequency, TF over GST control); in experiment [12], 1.5 fold enrichment (6-mer frequency, TF over GST control). For the same sequence, the binding signal in [13] is 1.55 fold enrichment (6-mer frequency, TF over GST control); in experiment [14] it was 1.54 fold enrichment (6-mer frequency, TF over GST control); in experiment [15], 1.4 fold enrichment (6-mer frequency, TF over GST control); in experiment [16], 1.57 fold enrichment (6-mer frequency, TF over GST control); in experiment [17], 1.48 fold enrichment (6-mer frequency, TF over GST control); in experiment [18], 1.52 fold enrichment (6-mer frequency, TF over GST control).
